The results in this text go back to PubChem BioAssay (EPA / NIEHS).

Inconclusive results are not listed. Calls of active or inactive are those of the source. The calls were made as follows: active = hit-call score of the fitted dose curve at least 0.9, where 1 is the maximum; inconclusive = response in the unintended direction; inactive = score below 0.9.

A short description of the assay: ATG_XTT_Cytotoxicity: Cytotoxicity Assessment in the Attagene TRANS-FACTORIAL HepG2 Assay (AID 2283584).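 As to AC50: XTT signal for cell number as viability in transfected HepG2 cells; cells exposed to compound for 24 h before reading; active means loss of viability signal versus DMSO baseline.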 In a few lines:
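24 h chemical exposure of reporter-transfected HepG2; XTT signal loss vs DMSO indicates cytotoxicity.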
Regarding `Cc1cc(C)c(C)c(C)c1`, the call was inactive.

In the case of `CCCCCCCCCCc1ccccc1`, the call was inactive. Regarding `Cc1ccc2oc(=O)ccc2c1`, the call was inactive. Regarding `C=CC(C)(CCC=C(C)C)OC(=O)C(C)C` (stereo not given), the compound was called inactive. Consider `Cc1c(C)c([N+](=O)[O-])c(C(C)(C)C)c([N+](=O)[O-])c1C`, for which the compound was classed as inactive. The same measure, in the same setting: the entry for `C=CC(C)(CCC=C(C)C)OC(=O)CC(C)C` (stereo not given) is “inactive”; for `O=C(O)C(c1ccc(Cl)cc1)c1ccc(Cl)cc1` it is “inactive”. Same read-out and setting: then `CCC(C)C=O` (stereo not given), with “inactive”. Same read-out and setting: the entry for `O=C1CCCN1CCO` is “inactive”; for `Nc1ccc(N=Nc2ccccc2)c(N)n1` it is “inactive”; for `Clc1nc2ccccc2s1` it is “inactive”.

Turning to `C[Si](C)(C)O[Si](O)(O)O`, the call was inactive. Still for that read-out and setting: then `Cc1cccc(C(=O)O)c1`, with “inactive”; and `CCC(Cc1ccccc1)(C(=O)c1ccc(N2CCOCC2)cc1)N(C)C` (stereo not given), with “inactive”; and `O=c1[nH]c(=O)c2[nH]c(=O)[nH]c2[nH]1`, with “inactive”. The same measure, in the same setting: the entry for `Cc1ccc(C2OC[C@@H]3OC(c4ccc(C)cc4)O[C@H]([C@H](O)CO)[C@@H]3O2)cc1` (stereo not given in full) is “inactive”; for `O=[N+]([O-])c1ccc(CO)cc1` it is “inactive”; for `Cc1ccc2c(c1)C(=O)c1ccccc1C2=O` it is “inactive”.

With `N=c1ccn2c(n1)O[C@H]1[C@H](O)[C@@H](CO)O[C@H]12`, the outcome was inactive. `CC(=O)Nc1ccc2c(c1)Cc1cc(NC(C)=O)ccc1-2`: the compound was called inactive. `CCN(Cc1cccc(S(=O)(=O)O)c1)c1ccc(C(=C2C=CC(=[N+](CC)Cc3cccc(S(=O)(=O)[O-])c3)C=C2)c2ccccc2)cc1`: the compound was called inactive.

With `N[C@H]1C(O)O[C@H](CO)[C@H](O)[C@@H]1O` (stereo not given in full), the outcome was inactive. In the case of `Cc1cccc(N)n1`, the outcome was inactive.

For the compound `Cc1cnc(NC(=O)C2=C(O)c3ccccc3S(=O)(=O)N2C)s1`, the compound was called inactive. On the same count and under the same terms, the entry for `CC(CC=O)c1ccccc1` (stereo not given) is “inactive”; for `CC(=O)c1ccc2c(c1)CCCC2` it is “inactive”; for `O=C(O)c1cc2ccccc2nc1C(=O)O` it is “inactive”.

Turning to `C(=CC=Nc1ccccc1)C=CNc1ccccc1`, the outcome was inactive. `O=c1[nH]nc(-c2ccc([N+](=O)[O-])o2)o1`: the compound was classed as inactive. On to `C=CC(=O)OCC(Br)CBr` (stereo not given), for which the call was inactive.

For the compound `CC(C)COC(=O)C=Cc1ccccc1`, the compound was classed as inactive. As to `Nc1ccc(-c2ccc(F)cc2)cc1`, the call was inactive. With `[Cl][Bi]([Cl])([c]1ccccc1)([c]1ccccc1)[c]1ccccc1`, the AC50 was 7.84 µM (active). Consider `[Cl][Nd]([Cl])[Cl]`, for which the compound was classed as inactive. Same read-out and setting: the entry for `NC(=O)C1CO1` (stereo not given) is “inactive”. In the case of `C=C[C@](C)(O)CC[C@@H]1[C@@]2(C)CCCC(C)(C)[C@@H]2CC[C@@]1(C)O`, the concentration at half-maximal activity (AC50) is 119 µM (active). As for `CC=CC(=O)N(CC)c1ccccc1C`, the call was inactive.

For the compound `CCCC(=O)OCc1ccccc1`, the call was inactive. Regarding `CCCCCCCCCCCCCCCC(=O)OCC`, the outcome was inactive.

In the case of `CC(C)(C)c1n[nH]c(=O)n(N)c1=O`, the compound was called inactive.
